Compounds with a hit are over-represented: about 7.5% of the library has one in this group of screens.
ELG1 genotoxic: inducers of genotoxicity in HEK293T ELG1-luciferase cells | Potency, µM (titrated, usually from 46 µM), without a hit: at the top dose activity change, positive = activation, usual class: activators | actives 1.3% (n = 330,000) | HEK293T ELG1-luciferase reporter, luminescence, 16 h | AID 504466; also: % of control where 0% means no effect; nearly all actives have a fitted effect of over 60% in size
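Genotoxicity was scored as increased ELG1-luciferase reporter signal, measured by ONE-Glo luminescence (30 min, room temperature). Compound or vehicle exposure of the HEK293T reporter cells lasted 16 hr at 37°C.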
Rab9 promoter act: activators of Rab9 promoter | AID 485297 | actives 2.8% (n = 320,000) | Huh7 Rab9 promoter-luciferase reporter, luminescence, 24 h | Potency, µM (series often up to 9.22 µM), for inactives: at the top dose activation, negative = inhibition, actives largely listed as activators; also: % of control where 0% means no effect; nearly all actives have a fitted effect of over 60% in size
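Luminescence from Amplite-detected luciferase (10 minutes, ambient) reports Rab9 promoter activation. Before that, stable Rab9-luciferase Huh7 cells (1500/well, reduced-serum OP-MEM I plus 10% FBS) were exposed to compound for 24 hours at 37C.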
SMN2 splice enh: SMN2 splice variant enhancement; Potency, µM (titrated, usually from 46.1 µM), for the others: top-dose activity change, positive = activation, hits mostly activators; AID 1458; HEK293 SMN2-luciferase splicing reporter, luminescence, 30-36 h; actives 2.8% (n = 210,000); also: % of control where 0% means no effect; nearly all actives have a fitted effect of over 55% in size
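HEK293 cells carry an SMN2 minigene-luciferase reporter in which exon 7 inclusion puts luciferase in frame. Cells were seeded at 2000 cells/well, attached for 10-12 hours, then exposed to compounds for 30-36 hours at 37C before ONE-Glo luminescence.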
NPC1 promoter act: activates the NPC1 promoter. AID 485313. actives 2.4% (n = 320,000). Potency, µM (top dose mostly 9.22 µM), for inactives: at the top dose activation, usual class: activators. Huh7 NPC1 promoter luciferase reporter, 24 h; also: % of control where 0% means no effect; nearly all actives have a fitted effect of over 60% in size
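Luminescence from an NPC1 promoter-driven luciferase reporter in stably transfected Huh7 cells was measured after 24 h compound treatment at 37 °C, followed by 10 min ambient incubation with luciferase detection reagent.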
FLuc counter: inhibits or activates purified firefly luciferase, miR-21 counter-screen; AID 588342; P08659; Potency, µM (top dose mostly 57.5 µM), for inactives: at the top dose activity change, negative = inhibition, usual class: inhibitors; purified FLuc, Km substrates, luminescence inhibition; actives 6.9% (n = 360,000);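 also: plate controls were vehicle for no effect and reference inhibitor for full effect; nearly all actives have a fitted effect of over 55% in size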
Target sequence (P08659 whole entry, looked up): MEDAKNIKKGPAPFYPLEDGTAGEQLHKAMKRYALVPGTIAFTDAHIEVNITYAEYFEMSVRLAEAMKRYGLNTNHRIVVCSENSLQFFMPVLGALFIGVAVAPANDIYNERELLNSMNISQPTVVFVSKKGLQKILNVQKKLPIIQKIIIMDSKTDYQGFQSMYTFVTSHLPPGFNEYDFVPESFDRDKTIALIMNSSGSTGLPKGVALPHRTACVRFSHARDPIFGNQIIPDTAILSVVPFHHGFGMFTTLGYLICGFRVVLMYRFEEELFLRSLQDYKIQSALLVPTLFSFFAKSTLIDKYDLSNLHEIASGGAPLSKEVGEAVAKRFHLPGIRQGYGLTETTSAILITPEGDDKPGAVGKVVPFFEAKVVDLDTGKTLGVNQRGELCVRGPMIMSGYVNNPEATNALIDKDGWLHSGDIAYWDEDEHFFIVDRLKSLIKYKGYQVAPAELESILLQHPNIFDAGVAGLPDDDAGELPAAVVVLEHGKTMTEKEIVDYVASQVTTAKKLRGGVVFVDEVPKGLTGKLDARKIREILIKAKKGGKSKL
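Biochemical qHTS of compounds, final roughly 60 µM downward over six points, against 10 nM purified firefly luciferase using Km concentrations of substrates (10 uM D-luciferin, 10 uM ATP) in Tris acetate pH 7.5 buffer; luminescence output.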
* marks the source's active call; other numbers are inactive results; ? = inconclusive; . = no result given; [ ] = remark or other dose. Calls follow the shape of the dose curve; as a rule, active = well fitted curve in the direction sought with a large enough effect; inconclusive = small, poorly fitted or top-dose-only effect, or another doubt; inactive = no such curve, though single readings can be large; an effect the other way counts as inactive or inconclusive. Potency is read from the fitted curve at half-maximal effect.

SMILES	ELG1 genotoxic	Rab9 promoter act	SMN2 splice enh	NPC1 promoter act	FLuc counter
COc1ccc(C(=O)c2sc(Nc3ccccc3)nc2N)cc1OC	-6%	-2%	.	-14%	?
COc1ccc(-c2nc3ncccc3o2)cc1NC(=O)c1cccs1	-11%	1%	.	-1%	?
COc1ccc(N/C=C\C(=O)c2ccc3c(c2)OCO3)cc1OC	?	25%	21%	27%	1.7µM*
COc1ccc(-c2noc(-c3cccc(OC)c3OC)n2)cc1	.	.	13µM*	.	2.4µM*
Nc1nonc1-c1noc(-c2ccccc2Br)n1	?	5%	?	13%	17µM*
CCOc1ccc(/C=C2/SC(=S)N(C(C(=O)O)c3ccccc3)C2=O)cc1OCC (centres undefined)	-1%	-3%	-13%	-2%	?
Cc1ccc2oc(C(=O)N3CCCCCC3)c(C)c2c1	18µM*	.	.	2.2µM*	15µM*
Cc1ccc(CSc2ccc(-c3cccs3)nn2)cc1	23µM*	2.8µM*	14µM*	4.5µM*	2.1µM*
CCn1c(SCc2ccc(C(=O)Nc3nccs3)cc2)nnc1-c1ccc(N)cc1	-5%	0%	15%	12%	17µM*
Cc1ccc(C(=O)Nc2nc(=O)n(C)s2)cc1	?	2.8µM*	?	3.2µM*	2.1µM*
CC(=O)NS(=O)(=O)c1ccc(NC(=O)c2cc(-c3ccc(C)cc3)nc3ccccc23)cc1	10%	16%	18%	0%	8.5µM*
O=C(Nc1nc2ccsc2c(=O)s1)c1ccc(Cl)cc1	?	0.1µM*	.	0.25µM*	0.21µM*
Fc1ccc(-n2ncc3c(NC4CCCCCC4)ncnc32)cc1	.	.	.	.	4.8µM*
COC(=O)CCCC(=O)N1CCC(n2nccc2NC(=O)CCOc2ccccc2)CC1	-3%	25%	.	-4%	-1%
COc1cc(/C=N/NC(=O)c2nnn(-c3nonc3N)c2-c2cccs2)ccc1O	-11%	2%	.	-1%	?
Oc1c(N=Nc2ccc(F)cc2)ccc2ccccc12	2.1µM*	4.5µM*	.	3.2µM*	0.6µM*
O=c1oc2ccccc2cc1-c1nc(-c2cccs2)cs1	?	16%	0%	10%	?
Cc1cc(NC(=O)c2ccc(Cl)cc2)no1	8.2µM*	3.2µM*	11µM*	?	7.6µM*
O=C(CS(=O)(=O)c1ccccc1)Nc1cccnc1	0%	-2%	.	-3%	-1%
Cc1ccc(N/C=C/C(=O)c2cccs2)cc1C	?	3.5µM*	2.2µM*	24%	0.19µM*
Cc1cc(C)cc(C(=O)Nc2nnc(SCC(=O)N3CCCc4ccccc43)s2)c1	2%	1%	3%	-2%	?
Cc1cc(Cl)ccc1OCCCC(=O)OCC(N)=O	1%	-12%	17%	-7%	27µM*
CN(C)C(=O)CCc1ccc2c3c([nH]c2c1)[C@]1(C)[C@@H](C(=O)N2CCOCC2)C[C@H](CC(=O)NCC24CC5CC(CC(C5)C2)C4)C(=O)N1CC3	7%	.	.	.	.
Cc1ccsc1/C=N/NC(=O)c1c[nH]c2ccccc12	?	2.5µM*	?	4.5µM*	12µM*
CC(C)c1ccc(/C=C/C(=O)N2CCCCCC2)cc1	?	1%	-19%	14%	15µM*
SMILES	ELG1 genotoxic	Rab9 promoter act	SMN2 splice enh	NPC1 promoter act	FLuc counter
COc1cccc(NC(=O)Nc2ccc3nc(N4CCN(C)CC4)cc(C)c3c2)c1	.	.	.	.	12µM*
O=C(Cc1coc2cc3c(cc12)CCC3)NCC1(N2CCCCC2)CCCCC1	2%	0%	-4%	-5%	-2%
COC(=O)c1sccc1NC(=O)Nc1ccc(C)cc1C	10%	7%	.	5%	-18%
O=C(/C(C=Nc1ccc(F)cc1)=C(/O)c1ccco1)C(F)(F)F	7.3µM*	24%	?	2%	8.5µM*
Cc1ccc(NC(=O)CN(c2ccccc2)S(=O)(=O)N(C)C)cc1Cl	.	.	-33%	.	0%
Fc1ccc(C2CCCN2Cc2nc(CC3CC3)no2)cc1 (centres undefined)	-3%	0%	-3%	-2%	0%
Cc1ccc(Cl)cc1NC(=O)CCN1C(=O)C2C3CCC(C3)C2C1=O (centres undefined)	0%	1%	8%	-1%	5%
N/C(=N\OC(=O)/C=C/c1ccccc1Cl)c1cccnc1	21µM*	?	.	?	7.6µM*
CCC1CN(C(=O)NCc2ccccc2)c2cc(C)ccc2O1 (centres undefined)	-1%	-8%	.	-4%	1%
COc1ccc(-c2csc(Nc3cccnc3)n2)cc1OC	4%	28%	-13%	15%	2.4µM*
O=C(NC1CC1)c1sc2cc(F)ccc2c1Cl	?	?	.	23%	9.5µM*
Fc1cccc2sc(Nc3nc4ccccc4s3)nc12	?	?	10µM*	?	?
COc1ccc(S(=O)(=O)N2Cc3ccccc3CC2C(=O)Nc2nccs2)cc1OC (centres undefined)	5.8µM*	16%	13µM*	12%	?
CC(C)(C)c1ccc(S(=O)(=O)c2cnc(SCC(=O)Nc3ccc4c(c3)OCCO4)[nH]c2=O)cc1	.	.	5%	.	11µM*
CCCCNC(=S)NNC(=O)c1cc(C2CC2)nc2ccccc12	1%	1%	.	-6%	24µM*
C/C(=N\n1c(C)cc(C)c(C#N)c1=O)c1cccs1	3%	6%	-7%	1%	0%
CCNC(=O)CC1C(=O)N(c2cccc(OC)c2)C(=O)N1CCOC (centres undefined)	0%	-3%	14%	2%	3%
O=C1c2nc3cc(-c4ccccc4)[nH]n3c(=O)c2CN1Cc1ccccc1	0%	-3%	.	-2%	-9%
Fc1ccc(-c2cn3ccccc3n2)cc1	?	0.56µM*	.	0.71µM*	2.7µM*
Cc1cccc2nc(COc3ccc(-c4ccccc4)cc3)cn12	10%	?	.	26%	11µM*
Cc1ccc(NCc2ccc(C)s2)cc1	13%	18%	.	18%	21µM*
Cc1nc2cc(-c3ccccc3)sc2c(=O)n1N	-21%	?	1.4µM*	?	0.67µM*
CNC(=O)CSc1nnc(-c2cc(C)cc(C)c2)o1	8%	0%	-23%	2%	2%
CC(=O)NC(=S)Nc1ccc(NC(=O)c2cccs2)cc1	14%	?	?	?	?
Cc1nnc(SCc2nc3ccccc3[nH]2)s1	5%	-2%	9%	0%	3%
COc1cccc(CNC(=O)CN(c2cc(C)cc(C)c2)S(=O)(=O)c2c(C)noc2C)c1	-10%	3.5µM*	11%	-1%	3%
CCCN1CNc2c(c(=O)[nH]c(=S)n2CCc2ccc(OC)c(OC)c2)C1	3%	-14%	0%	-6%	3%
Cc1cc(C)c(S(=O)(=O)Nc2ccc(-c3ccc(N4CCCCCC4)nn3)cc2)cc1C	.	.	.	.	-18%
CCc1ccc(OCC(=O)Nc2ccc3oc(-c4ccc(OC)cc4)nc3c2)cc1	.	.	12%	.	0%

Assay outcomes deposited in PubChem by National Center for Advancing Translational Sciences (NCATS).
